Laboratory results as given in PubChem BioAssay AID720504 (National Center for Advancing Translational Sciences (NCATS), 2013).
Screen size: about 360,000 compounds; about 10,000 (2.8%) were called active. Another 4% or so got no clear call; they are omitted. This excerpt belongs to a sample that is enriched for actives. Values without a mark were called inactive. Calls come from the whole dose curve; as a rule, active = well fitted inhibition curve with a large enough effect; inconclusive = small, poorly fitted or top-dose-only effect; inactive = flat fitted curve, though single readings scatter.

Target: Serine/threonine-protein kinase PLK1 (Homo sapiens) (UniProt P53350)
Sequence (P53350 whole entry, looked up, the tested form may be a part): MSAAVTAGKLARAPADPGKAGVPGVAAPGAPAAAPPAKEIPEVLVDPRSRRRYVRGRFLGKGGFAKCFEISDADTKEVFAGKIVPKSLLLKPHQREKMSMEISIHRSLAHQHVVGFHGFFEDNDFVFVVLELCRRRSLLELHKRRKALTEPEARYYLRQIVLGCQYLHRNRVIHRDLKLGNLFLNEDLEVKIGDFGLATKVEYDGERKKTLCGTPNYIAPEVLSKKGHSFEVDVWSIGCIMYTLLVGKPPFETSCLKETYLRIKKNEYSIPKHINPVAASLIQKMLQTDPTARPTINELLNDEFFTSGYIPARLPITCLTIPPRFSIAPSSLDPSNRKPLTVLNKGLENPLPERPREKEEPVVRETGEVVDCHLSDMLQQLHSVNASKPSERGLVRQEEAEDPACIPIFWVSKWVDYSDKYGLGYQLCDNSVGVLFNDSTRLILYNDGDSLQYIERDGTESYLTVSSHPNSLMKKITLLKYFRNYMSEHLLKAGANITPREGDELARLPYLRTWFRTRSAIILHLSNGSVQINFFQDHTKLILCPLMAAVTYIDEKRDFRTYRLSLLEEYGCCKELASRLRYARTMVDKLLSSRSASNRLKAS
Assay: qHTS for Inhibitors of PLK1-PDB (polo-like kinase 1 - polo-box domain): Primary Screen; note: nearly all actives have a fitted effect of over 65% in size; for max response, negative = inhibition: series mostly up to about 57 µM
Details: Plk1 PBD binding of FITC phosphopeptide, fluorescence polarization
% is set by controls: 0 for no effect and ±100 for the full control effect; potency is the fitted concentration of half-maximal effect.

Row | Structure (SMILES) | max response, negative = inhibition | Potency
1 | O=S(=O)(Nc1ccc2nc(N3CCOCC3)sc2c1)c1ccccc1 | -10.1% | 
2 | Oc1ccccc1N1CCN(c2ncnc3sc(-c4ccccc4)cc23)CC1 |  | 15 µM (active)
3 | CCC(=O)N1CCCC1(C)C(=O)Nc1ccc2c(c1)CCN2C(C)=O (centres undefined) | -12.6% | 
4 | O=C(Nc1nc(-c2ccco2)c(-c2ccco2)s1)c1ccco1 | -24.5% | 
5 | CN(C)c1nc(Nc2ccc(Cl)c(Cl)c2)nc(N(C)C)n1 |  | 2.99 µM (active)
6 | COc1ccc(S(=O)(=O)N2CCOCC2)c(C)c1C | -1.42% | 
7 | O=C(c1ccc(C(F)(F)F)cc1)N1CCC(=O)N([C@H](COCc2ccccc2)Cc2ccccc2)CC1 | -8.35% | 
8 | COCc1c(N)c(C)nc(Cl)c1C#N |  | 18.9 µM (active)
9 | Cc1ccc(C(=O)Nc2c(C#N)c(C)c(C)n2Cc2ccccc2)cc1 | -3.45% | 
10 | Cc1ccc(C(=O)NCC(=O)NCc2cc(=O)n(C)c(=O)n2C)cc1 |  | 26.7 µM (active)
11 | CC(Oc1cccc(NC(=O)c2cccs2)c1)C(=O)c1ccccc1 (centres undefined) | -3.5% | 
12 | CCn1c(COc2ccc(OC)cc2)nnc1SCC(=O)Nc1cc(OC)ccc1OC | -3.02% | 
13 | CN(C(=O)CN1CCN(c2cc(-c3ccc(OCc4ccccc4)cc3)ncn2)CC1)c1ccccc1 | 2.08% | 
14 | COc1cccc(-c2cc(C(=O)N/N=C/c3ccc(OC)c(COC(C)=O)c3)c3ccccc3n2)c1 |  | 29.9 µM (active)
15 | O=C(CSc1nc2cccc(F)c2c(=O)n1-c1ccccc1)Nc1ccc2c(c1)CCC2 | -2.85% | 
16 | C[N+](C)(C)CCNC(=O)c1c[nH]c2ccccc12 | -0.504% | 
17 | CC(=O)c1c(C)[nH]c(=S)c(C#N)c1-c1ccc(F)cc1 | -8.58% | 
18 | CCOC(=O)c1sc(=S)n2c1[nH]c(=O)c1ccc(C(=O)OC)cc12 |  | 6.7 µM (active)
19 | O=C(COC(=O)c1ccc(O)cc1)Nc1nccs1 | -1.48% | 
20 | Cn1c(Cc2cccc3ccccc23)nnc1SCC(=O)N1CCN(c2cccc(Cl)c2)CC1 |  | 29.9 µM (active)
21 | COc1ccc(C(O)c2nc(-c3ccc4c(c3)OCO4)cs2)cc1 (centres undefined) | 6.53% | 

Row | Structure (SMILES) | max response, negative = inhibition | Potency
22 | O=C1NC(c2ccc(-c3ccccc3[N+](=O)[O-])o2)C(C(=O)c2ccc(Cl)cc2)C(O)(C(F)(F)F)N1 (centres undefined) | -5.49% | 
23 | CCn1c(Cc2ccccc2)nnc1SCc1nc2ccccc2c(=O)[nH]1 | -5.5% | 
24 | Cc1cc(Br)cn2c(Cc3ccccc3C(F)(F)F)c(C3CCCCC3)nc12 | -6.9% | 
25 | Cc1ccc(-c2nn(-c3ccccc3)cc2/C=C2\SC(=S)N(CCCCCC(=O)O)C2=O)o1 | 165% | 
26 | CCCc1ccc(C(O)c2ncc(-c3cccc(OC)c3)[nH]2)cc1 (centres undefined) | -2.5% | 
27 | CN1CCN(C(=O)c2ccc(-c3ccc(Br)cc3)o2)CC1 | -2.57% | 
28 | O=C(Nc1ccc(F)cc1)Nc1nnc([C@H]2C[C@H](O)[C@@H](CO)O2)s1 | 3.58% | 
29 | O=C(CSc1nc2ccccc2o1)N/N=C/c1ccccc1C(=O)O |  | 26.7 µM (active)
30 | CCOC(=O)C1CCCN(C(=O)c2cccc3ccccc23)CC1 (centres undefined) | -9.5% | 
31 | FC(F)(F)c1ccccc1Cc1c(-c2ccccc2)nc2c3ccccc3ccn12 | 5.06% | 
32 | COc1cccc(CNc2nc(NCc3ccccc3OC)nc3ccsc23)c1 | 5.58% | 
33 | COc1ccc(N(CC(=O)NCC2CCCO2)C(=O)CCC(=O)Nc2nccs2)c(OC)c1 (centres undefined) | -9.55% | 
34 | CC1CCN(c2oc(-c3ccccc3F)nc2C#N)CC1 | 1.03% | 
35 | CCOC(=O)Cc1csc(NC(=O)CSc2nc(C)cc(=O)[nH]2)n1 |  | 11.9 µM (active)
36 | COc1ccc(S(=O)(=O)N(C)C[C@H]2OCc3cnnn3CCCC(=O)N([C@H](C)CO)C[C@H]2C)cc1 | -13.3% | 
37 | C=CCn1c(=O)c(C(=O)Nc2ncccc2O)c(O)c2ccccc21 | -22.1% | 
38 | CN1C[C@@H](CO)O[C@@H](n2cnc3c(N4CCN(CCO)CC4)ncnc32)C1 | 2.3% | 
39 | N#Cc1c(-c2ccccc2)cc(-c2ccccc2)nc1SCC(=O)O |  | 21.2 µM (active)
40 | Cc1ccc([C@H]2N[C@]3(CCCN(Cc4ccccc4)C3=O)[C@H]3C(=O)N(Cc4ccccc4)C(=O)[C@@H]23)cc1 | 5.77% | 
41 | Cc1nccn1-c1ccc(NC(=O)[C@H]2O[C@@H](n3ccc(=O)[nH]c3=O)[C@H](O)[C@@H]2O)cc1 | 0.546% | 
42 | Cc1ccc(Cl)c(OCC(=O)N(C)CC(=O)Nc2ccc(N3CCOCC3)cc2)c1 | -2.7% | 

Row | Structure (SMILES) | max response, negative = inhibition | Potency
43 | Cc1ccccc1-c1nc(NC(C)C)nc2cc(-c3ccccc3)sc12 | -6.2% | 
44 | CN(Cc1ccccc1F)C(=O)C(Cc1ccccc1)NC(=O)c1ccccc1 (centres undefined) | -7.43% | 
45 | CCCNC(=O)c1cc2c(c(-c3cccc(-c4ccc(C#N)cc4)c3)n1)[C@@H](CCO)N(C(=O)CC)C2 | -12.5% | 
46 | C[C@H]1CN([C@@H](C)CO)C(=O)CCCn2cc(nn2)CO[C@@H]1CN(C)S(=O)(=O)c1cccs1 | -15.8% | 
47 | C[C@@H]1CN([C@H](C)CO)C(=O)CCCn2cc(nn2)CO[C@H]1CN(C)S(=O)(=O)c1ccc(Oc2ccccc2)nc1 | -19.7% | 
48 | COc1ccc(OC)c(NC(=O)C2(C)CCN2C(=O)Cc2ccccc2)c1 (centres undefined) | -5.3% | 
49 | O=C(NNC(=S)Nc1ccc(Br)cc1Cl)c1ccco1 | -12.7% | 
50 | COc1cc(C(=O)NCc2ccncc2)cc(Br)c1OCc1ccccc1 | -15.6% | 
51 | O=C(Nc1cc(S(=O)(=O)N2CCOCC2)ccc1Cl)c1cc(=O)c2ccccc2o1 | 1.44% | 
52 | CN(C)/C=C1\C=C(c2ccccc2)OC1=O | -6% | 
53 | COc1ccc(CCNC(=O)CN(c2ccccc2)S(=O)(=O)c2ccccc2)cc1 | -1.56% | 
54 | Cc1[nH]c2ccccc2c1C(=O)c1cc([C@H](NC(=O)OC(C)(C)C)C(C)C)sc1N | -13.9% | 
55 | Cc1ccc2nc(-c3ccccc3)c(CC3CCCCC3)n2c1 | -7.91% | 
56 | Cc1cccc(C)c1NC(=O)C(c1ccc(C(F)(F)F)cc1)n1c(=O)c(-c2ccco2)nc2ccccc21 (centres undefined) | -16.2% | 
57 | O=C1CC(N2CCN(c3ccc(F)cc3)CC2)C(=O)N1c1ccccc1 (centres undefined) | -2.61% | 
58 | O=C(CCc1ccc(O)cc1)NN=Cc1cc(Br)ccc1O | -9.45% | 
59 | CSc1nc(C)cc(SC(C(C)=O)C(=O)Nc2ccccc2)n1 (centres undefined) |  | 26.7 µM (active)
60 | CCC(C)NC(=O)CCCc1ccccc1 (centres undefined) | -5.23% | 
61 | COc1ccc(C(=O)NCc2nnc(SCCOc3ccccc3)n2C)cc1 |  | 16.8 µM (active)
62 | Cc1ccc(NN=Nc2nc3c([nH]2)c(=O)n(C)c(=O)n3C)cc1 |  | 23.8 µM (active)
63 | CN1OC[C@@H]2CN(S(=O)(=O)c3cccc(C(F)(F)F)c3)[C@H](c3ccc(-c4cc5ccccc5o4)cc3)C[C@@H]21 | -19.4% | 

Row | Structure (SMILES) | max response, negative = inhibition | Potency
64 | CCC(=O)Nc1ccc(Nc2nc(Cl)nc(Nc3ccc(NC(=O)CC)cc3)n2)cc1 | -16.7% | 
65 | O=C(NNC(=S)Nc1ccccc1)c1cccc(S(=O)(=O)N2CCOCC2)c1 | 2.12% | 
66 | COc1ccc(C(C)(O)c2nc(-c3ccc(C)c(C)c3)cs2)cc1 (centres undefined) | -4.12% | 
67 | OCCN1CCN(C(=S)c2ccc(-c3ccccc3)cc2)CC1 |  | 4.74 µM (active)
68 | CCCCNC(=O)C[C@@H]1C[C@@]2(C(=O)OCC)CCC=C2N(Cc2ccco2)C1=O | -10.8% | 
69 | O=c1oc2ccccc2cc1-c1cn(-c2ccccc2)c(=S)[nH]1 | -16.2% | 
70 | C#CC(CCN1CCCCC1)(OC)c1ccccc1 (centres undefined) | -7.33% | 
71 | Cc1ccc(F)c(NC(=O)CCc2ccccc2)c1 | -9.88% | 
72 | CCOc1ccc(C2C(C#N)=C(N)N(N(C)C)C3=C2C(=O)CCC3)cc1 (centres undefined) | -4.98% | 
73 | Cc1cc2c3ccccc3[nH]c(=O)n2n1 | -0.899% | 
74 | O=C1c2ccccc2C(c2nc3ccccc3[nH]2)N1c1ccccc1 (centres undefined) | 3.28% | 
75 | CSc1ccc(CNC(=O)C2(C)CCCN2C)cc1 (centres undefined) | -4.46% | 
76 | N#Cc1cccc(CN2CCC(=O)N(CCO)CC2)c1 | -6.69% | 
77 | CCCCNC(=O)C[C@@H]1C[C@@]2(C(=O)OC)CC(C)(C)CC=C2N(Cc2ccco2)C1=O | 0.813% | 
78 | CN1CCN(C(=O)c2ccc(NC(=O)c3ccc(Br)o3)cc2)CC1 | -7.09% | 
79 | CCCCCn1c(SCCC(C)C)nc2c1c(=O)[nH]c(=O)n2C |  | 23.8 µM (active)
80 | O=[N+]([O-])c1ccc(N2CCSCC2)cc1O | 2.23% | 
81 | O=C(c1cc(S(=O)(=O)N2CCOCC2)ccc1Cl)N1CCOCC1 | -9.46% | 
82 | CCC(=O)Nc1sc(C(=O)N2CCCCC2)c(C)c1C#N | 0.524% | 
83 | COC(=O)c1ccc2nc(-c3cccc(Br)c3)c(Cc3ccc(OC)cc3C)n2c1 | -4.35% | 
84 | CC(C)(C)c1ccc(C(=O)CSc2ncn[nH]2)cc1 |  | 20 µM (active)
